The panel holds about 83,000 compounds, 20% with a hit somewhere; the sample as a whole holds those more often.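 Plates (96-well) were seeded with cells, treated with compound at one concentration, and incubated for 48 hours before percent growth was determined.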 A number with no mark means an inactive call. Calls of active or inactive are those of the source. Rule for the calls: active = growth percent below 10; inactive = the rest.

This passage reports growth results from PubChem BioAssay (NCI).

Among the test systems are T-47D breast; BT-549 breast; MDA-MB-435 melanoma; SW-620 colon; MCF7 breast; HCT-116 colon; HCC-2998 colon; KM12 colon.
What all share (assay): NCI-60 one-dose screen, 48 h (100 = growth as untreated, 0 = no growth, -100 = all killed)
Holding throughout (details): 10 µM unless noted

Consider `COc1ccc(/C(C)=N/NS(=O)(=O)c2ccc(C)cc2)cc1OC`, for which the growth is 87.8% in the experiment on T-47D breast; 100% with BT-549 breast; 103% in the experiment on MDA-MB-435 melanoma; 102% with SW-620 colon; 102% in the experiment on MCF7 breast; 95.1% in the experiment on HCT-116 colon. Besides, the growth was 99.9% in the experiment on HCC-2998 colon and 108% in the experiment on KM12 colon.

As to `Cn1cc(-c2ccc3nc(-c4ccc(CC(=O)Nc5cc(C(C)(C)C)no5)cc4)cnc3c2)cn1`, the growth was 26% [30 µM] in the experiment with T-47D breast; 53.3% [30 µM] in the experiment with BT-549 breast; 26.2% [30 µM] with MDA-MB-435 melanoma; 34.5% [30 µM] in the experiment with SW-620 colon; 87.1% [30 µM] in the experiment on MCF7 breast; 15.3% [30 µM] with HCT-116 colon. In addition, the growth is 47.3% [30 µM] in the experiment with HCC-2998 colon and 6.95% [30 µM] (active) with KM12 colon.

Turning to `CC(C)CCC[C@@H](C)[C@H]1CCC2C3=CCn4c(=O)ccc(=O)n4C3CC[C@@]21C` (some centres undefined), the growth in the experiment with T-47D breast is -75.2% (active); in the experiment on BT-549 breast, -30.9% (active); in the experiment on MDA-MB-435 melanoma, -87.1% (active); in the experiment on SW-620 colon, -65.5% (active); with MCF7 breast, -92.5% (active); in the experiment with HCT-116 colon, -100% (active). The growth in the experiment on HCC-2998 colon is -93.1% (active); with KM12 colon it was -97.5% (active).

On to `O=C(/C=C/C12c3ccccc3C(c3ccccc31)C1C(=O)N(c3ccc(Cl)cc3)C(=O)C12)c1ccccn1` (centres undefined), for which the growth with T-47D breast was -3.33% (active); in the experiment on BT-549 breast it was -49.6% (active); in the experiment on MDA-MB-435 melanoma, -29.1% (active); with SW-620 colon it was -12.4% (active); with MCF7 breast, 2.48% (active); in the experiment on HCT-116 colon, -69.2% (active). Further, the values for the growth with HCC-2998 colon and in the experiment on KM12 colon were -87.4% (active) and -60.8% (active), respectively.

For `O=C(NC1CCOCC1)c1ccc2c(c1)CN(c1ncc(Cc3cccc(-n4cccn4)c3)s1)CC2`, the growth with T-47D breast was 38.9%; in the experiment with BT-549 breast, 31.1%; in the experiment on MDA-MB-435 melanoma, 76.3%; with SW-620 colon, 107%; with MCF7 breast, 56.9%; in the experiment on HCT-116 colon, 47.6%. Besides, the growth with HCC-2998 colon was 77%; with KM12 colon it was 84.9%.

As to `CCN(CC)CCOc1ccc(/C(=C(\C)c2ccc(OC)c(F)c2)c2ccc(Cl)cc2)cc1`, the growth in the experiment on T-47D breast is 89.7%; in the experiment with BT-549 breast it was 89%; with MDA-MB-435 melanoma, 60.3%; in the experiment with SW-620 colon, 63.2%; in the experiment on MCF7 breast it was 70.3%; with HCT-116 colon, 46.4%. The growth was 78.6% in the experiment on HCC-2998 colon and 19.1% with KM12 colon.

As to `O=C(Oc1ccc([N+](=O)[O-])cc1)c1ccc(CBr)cc1`, the growth with T-47D breast was 125%; with BT-549 breast, 105%; with MDA-MB-435 melanoma it was 98.8%; with SW-620 colon it was 94.9%; with MCF7 breast, 75.1%; in the experiment on HCT-116 colon, 87.8%. Further, the growth with HCC-2998 colon and with KM12 colon was 103% in each case.

`COc1ccc(/C(C)=C(\c2ccc(Cl)cc2)c2ccc(OCCN3CCCCC3)cc2)cc1F`: the growth with T-47D breast is 47.4%; in the experiment on BT-549 breast it was 60.7%; in the experiment on MDA-MB-435 melanoma it was 37%; in the experiment on SW-620 colon, 22.1%; in the experiment with MCF7 breast it was 15%; in the experiment on HCT-116 colon, 19.7%. Also, the figures for the growth in the experiment on HCC-2998 colon and in the experiment with KM12 colon were 25.2% and 18.7%, respectively.

Regarding `CCC(=O)OC1=C(C)SC2=NC(c3ccc(Cl)c(Cl)c3)=CC(c3cc(OC)c(OC)c(OC)c3)N21` (centres undefined), the growth in the experiment on T-47D breast is 97.5%; with BT-549 breast, 103%; in the experiment on MDA-MB-435 melanoma, 103%; in the experiment on SW-620 colon, 109%; in the experiment with MCF7 breast, 94.1%; in the experiment on HCT-116 colon, 95%. Besides, the figures for the growth in the experiment with HCC-2998 colon and in the experiment with KM12 colon were 110% and 107%, respectively.

Regarding `C=C(C)[C@@H]1CC[C@@]2(C(=O)O)CC[C@]3(C)C(CCC4[C@@]5(C)CCC(OS(=O)(=O)c6ccccc6)C(C)(C)C5CC[C@]43C)C12` (some centres undefined), the growth was 34.9% in the experiment with T-47D breast; 58.9% in the experiment on BT-549 breast; 59.4% with MDA-MB-435 melanoma; 48.8% in the experiment on SW-620 colon; 50.6% in the experiment on MCF7 breast; 25.7% in the experiment on HCT-116 colon. Moreover, the growth in the experiment on KM12 colon is 31.4%.

With `NC(=Nc1ccc(N)cc1)C(N)=Nc1ccc(N)cc1`, the growth is 104% with T-47D breast; 64.3% with BT-549 breast; 104% with MDA-MB-435 melanoma; 99.2% in the experiment on SW-620 colon; 90.4% in the experiment with MCF7 breast; 95.9% in the experiment with HCT-116 colon. For the same molecule, the growth in the experiment on KM12 colon is 108%.

For the molecule `CC(=[N-])N1CCC[C@@H](Nc2c3ccccc3nc3ccccc23)C1.[Cl][Pt].[NH-]CCC[NH-]`, the growth in the experiment with T-47D breast is 14.8%; in the experiment on BT-549 breast, 79%; in the experiment on MDA-MB-435 melanoma, 81.9%; with SW-620 colon, 20.5%; in the experiment on MCF7 breast it was 10.6%; in the experiment on HCT-116 colon, 14.9%. Besides, the growth in the experiment with HCC-2998 colon was 49.7%; in the experiment on KM12 colon, 49%.

Consider `COc1ccc(C2=NC(=O)NC2c2ccc(OC)cc2)cc1` (centres undefined), for which the growth with T-47D breast was 62.5%; in the experiment on BT-549 breast, 90.6%; with MDA-MB-435 melanoma, 9.83% (active); in the experiment with SW-620 colon, 38.7%; in the experiment on MCF7 breast it was 29.3%; in the experiment with HCT-116 colon it was 47%. In the experiment on KM12 colon, the growth was 41.1%.

For the molecule `COc1c(C)cnc(CSc2nc(-c3ccc(C)cc3)cn2-c2ccc(Cl)cc2)c1C`, the growth with T-47D breast is 88.1%; with BT-549 breast, 102%; in the experiment with MDA-MB-435 melanoma it was 110%; in the experiment on SW-620 colon, 100%; in the experiment with MCF7 breast, 102%; in the experiment with HCT-116 colon it was 79.8%. Also, the results for the growth with HCC-2998 colon and with KM12 colon were 106% and 105%, respectively.
